Screening data: PubChem BioAssay, National Center for Advancing Translational Sciences (NCATS)
IL-1B inflam inh – qHTS for Inhibitors of Inflammasome Signaling: IL-1-beta AlphaLISA Primary Screen; THP-1 LPS/ATP IL-1B secretion, AlphaLISA, 16 h; stronger effect = lower value; activity change, % at 57.5 µM; 360,000 compounds, 4.7% hits; AID 743279, 2014; in the data active means activity change below about -50%; inconclusive means mostly about -30% to -49%; further: on the % scale 0 is the no-effect control and ±100 the full control effect
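THP-1 cells pretreated 1 hr with compounds (up to 57.5 uM final), then stimulated with LPS (250 ng/mL final) plus ATP (1.25 mM final); secreted IL-1B measured by AlphaLISA after 16 hr, decreased signal indicating inhibition.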
ATXN2 expr inh – Primary qHTS for Inhibitors of ATXN expression; HEK-293 ATXN2-luciferase reporter, luminescence, 24 h; Potency, µM (highest dose often 57 µM), for inactives: at the highest dose activity change, negative = inhibition, actives largely listed as inhibitors; 360,000 compounds, 0.72% hits; AID 1745845, 2022; further: potency means the concentration at half of the fitted maximal effect; on the % scale 0 is the no-effect control and ±100 the full control effect; nearly all actives have a fitted effect of over 55% in size
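qHTS (up to 57 uM final) was run with 24 h compound exposure of reporter cells at 37 °C. Each well was multiplexed: SteadyGlo luminescence measured ATXN2-luciferase expression after a fluorogenic Gly-Phe-AFC viability readout (25 uM final).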
a7 integrin act – qHTS for Activators of Integrin-Mediated Alleviation for Muscular Dystrophy; alpha7betagal myoblasts, beta-gal FDG fluorescence, 48 h; Potency, µM (highest dose often 38.3 µM), for the others: at the highest dose activation, usual class: activators; 350,000 compounds, 0.064% hits;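 further: potency means the concentration at half of the fitted maximal effect; 100% = response of the positive control SU9516; nearly all actives have a fitted effect of over 60% in size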
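Alpha7betagal+/- myoblasts (passage 13) were plated 16-24 hr, then exposed to compounds (1:260 dilution of DMSO stock) for 48 hours at 37C. After MPER lysis, β-galactosidase reporter activity was read as FDG fluorescence (ex 480/em 540) after 30 minutes.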
D3 antag – qHTS of D3 Dopamine Receptor Antagonist: qHTS. D(3) dopamine receptor (Homo sapiens), P35462. D3R cells, DiscoveRx beta-arrestin luminescence, antagonist mode; stronger effect = lower value. max response, negative = inhibition, %. 360,000 compounds, 2.5% hits. AID 652054, 2013; in the data active means max response below about -50%; inconclusive means no clear call, values can overlap the other calls; further: on the % scale 0 is the no-effect control and ±100 the full control effect
Target sequence (P35462 whole entry, looked up): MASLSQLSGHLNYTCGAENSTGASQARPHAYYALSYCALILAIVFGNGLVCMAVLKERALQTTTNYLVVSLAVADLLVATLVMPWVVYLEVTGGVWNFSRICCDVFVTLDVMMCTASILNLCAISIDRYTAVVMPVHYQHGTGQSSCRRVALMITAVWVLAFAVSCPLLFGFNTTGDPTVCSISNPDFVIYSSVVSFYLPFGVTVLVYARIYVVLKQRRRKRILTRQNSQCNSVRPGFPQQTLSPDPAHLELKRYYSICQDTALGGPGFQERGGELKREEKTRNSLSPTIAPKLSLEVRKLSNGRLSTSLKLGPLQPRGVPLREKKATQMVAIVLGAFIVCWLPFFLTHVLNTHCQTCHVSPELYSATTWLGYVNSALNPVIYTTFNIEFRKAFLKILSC
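Cells expressing the human receptor were seeded at 1500 cells/well, incubated overnight at 37 degrees C in 5% CO2, then exposed to library compounds with dopamine controls for 90 minutes at 37 degrees C before luminescent detection.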
ATXN viability – Viability Counterscreen for Primary qHTS for Inhibitors of ATXN expression; S2 cells (HEK-293 line with an ATXN2-luciferase reporter) viability, CellTiter-Fluor protease fluorescence, 24 h; 400,000 compounds, 0.49% hits; Potency, µM (highest dose often 56.7 µM), usual class: cytotoxic; further: potency means the concentration at half of the fitted maximal effect; nearly all actives have a fitted effect of over 40% in size
DRD3 agonist – qHTS of D3 Dopamine Receptor Agonist: qHTS; D(3) dopamine receptor (Homo sapiens), P35462; D3R DiscoveRx beta-arrestin cells, luminescence, 90 min; max activation, %; 410,000 compounds, 0.58% hits; in the data active means max activation above about 30%; further: 0% is about no effect
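Agonist-mode cell screen: cells plated at 1500/well and incubated overnight at 37 °C, then exposed to library compounds for 90 min at 37 °C. Detection reagent was added for 30–60 min at room temperature, and luminescence was read.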
* = called active by the depositor; i = inactive; ? = inconclusive; . = not tested or not shown; ! = a repeat was not active. Only some compounds are listed: those with a hit (about 7% of all), similar ones and a draw of the others. Unless noted, the call rests on the fitted dose curve; in most records, active means well fitted curve in the direction sought with a large enough effect; inconclusive means small, poorly fitted or top-dose-only effect, or another doubt; inactive means no such curve, though single readings can be large; an effect the other way counts as inactive or inconclusive.

SMILES	IL-1B inflam inh	ATXN2 expr inh	a7 integrin act	D3 antag	ATXN viability	DRD3 agonist
CC(=O)NC(c1cccc([N+](=O)[O-])c1)c1c(OC(C)=O)ccc2ccccc12 (centres undefined)	-1	-9%	-23%	-68*	i	-7
Cc1cccc(-c2nc(CN3CCN(Cc4cccc(F)c4)CC3)c(C)o2)c1	22	-22%	-31%	-11	i	-14
CCCCNC(=O)Nc1ccccc1Br	-8	28%	-2%	-15	i	2
O=C(COc1ccccc1Cl)Nc1ccc(N2CCN(C(=O)c3ccccc3)CC2)cc1	-22	18µM*	-21%	65	?	25
C=CCc1ccccc1OCC(O)CN1CCN(Cc2ccc3c(c2)OCO3)CC1 (centres undefined)	-20	-19%	-18%	-89*!	i	-7
O=C(CCCSc1nc2ccccc2c(=O)[nH]1)c1ccc(F)cc1	0	-21%	-22%	3	i	4
COc1ccc(NC(=O)c2cc(Br)ccc2Cl)c([N+](=O)[O-])c1	-4	?	2%	-6	i	-1
CCc1ccc(C(=O)Nc2nc3ccccc3[nH]2)cc1	0	5µM*	?	-14	i	-2
Cc1cc(-c2ccc(N=Nc3ccc4c(S(=O)(=O)O)cc(S(=O)(=O)O)c(N)c4c3O)c(C)c2)ccc1N=Nc1ccc2c(S(=O)(=O)O)cc(S(=O)(=O)O)c(N)c2c1O	.	.	.	.	13µM*	-9
CCOC1(OCC)C(c2ccc(N)cc2)C(C#N)(C#N)C1(OCC)OCC (centres undefined)	-7	16%	-16%	-5	i	2
CN(C(=O)COC(=O)c1nc(Cl)c(Cl)c(Cl)c1Cl)C1CCS(=O)(=O)C1 (centres undefined)	-99*	?	-41%	?	.	-4
CC(C)C1Oc2ccccc2N(CC(=O)N(C)C2CCCCC2)C1=O (centres undefined)	-74*	-4%	-4%	-8	i	-12
CCCCCC(=O)N1C[C@@H](O)[C@H](n2cc(C3CC3)nn2)C[C@@H]1c1ccc(OC)cc1	8	0%	2%	17	i	3
CC1(C)CC(=O)C2=C(C1)N(c1ncn[nH]1)C(N)=C(C#N)C2c1ccccc1 (centres undefined)	32	-11%	-4%	-17	i	-4
CCOC(=O)Cn1nnnc1CN(Cc1ccc(OC)cc1)Cc1cc2cc(C)ccc2[nH]c1=O	12	0%	5%	-14	i	3
CCN(Cc1ccc(OC)c(F)c1)C(=O)CCl	-96*	-4%	-60%	12	?	3
O=C(N/N=C/c1cccnc1)c1ccccc1OCc1cccc(Br)c1	-26	-16%	8%	10	i	2
CCc1ccc(C2c3[nH]c4ccccc4c3CCN2C(=O)c2ccc(=O)n(C)n2)cc1 (centres undefined)	30	8%	-5%	-5	i	6
O=C(NC(c1ccc(Cl)cc1)c1cnccn1)C1CCN(Cc2ccccc2)CC1 (centres undefined)	-2	-25%	.	19	i	-15
COc1ccc(NC(=O)CSc2nnc(-c3cccnc3)n2Cc2ccco2)c(OC)c1	-9	4%	8%	22	i	6
COc1ccc(NC(=O)c2ccccc2Cl)cc1NC(=O)CN1CCOCC1	-1	3%	26%	0	i	-5
CN1C=C/C(=C\c2cc[n+](C)c3ccccc23)c2ccccc21	-71*	8.4µM*	-62%	-16	?	-9
CC(C)[C@H](NC(=O)N1CCn2c1nc1ccccc12)C(=O)NCc1ccc(F)cc1	-94*	-17%	-22%	10	i	-2
COCCn1c(C)cc(C(=O)COC(=O)c2cncc(Br)c2)c1C	-11	4%	7%	-10	i	-4
CC1CN(Cc2c(O)ccc3c(=O)c(-c4ccccc4)coc23)CC(C)O1 (centres undefined)	-9	-33%	9%	5	i	10
SMILES	IL-1B inflam inh	ATXN2 expr inh	a7 integrin act	D3 antag	ATXN viability	DRD3 agonist
CC(C)NC(=O)CN1C(=O)CCn2nc(-c3cn(C)c4ccccc34)cc21	.	6%	.	.	i	-11
COCCNC(=O)C1CCCN(c2ncccn2)C1 (centres undefined)	-3	-4%	18%	25	i	-28
C=C(C(=O)c1ccccc1)C(C(=C)C(=O)c1ccccc1)c1ccc(OC)cc1	-61*	.	-61%	?	?	-15
CCNC(=S)N1CCN(c2ccc([N+](=O)[O-])cc2)CC1	-14	-15%	-15%	-5	i	-2
Cc1cc(C)c(NC(=O)CNC(=O)c2cc([N+](=O)[O-])ccc2N2CCOCC2)c(C)c1	-14	6%	-8%	-8	i	2
COc1ccc(C=CC(=O)Nc2ccccc2C(=O)O)cc1OC	.	0.97µM*	.	.	.	.
CCOc1cccc(C(=O)Nc2cccc(-c3nnc(-c4ccccc4)o3)c2)c1	-73*	-30%	-8%	51	?	39*
CN1CCN(CC(O)COC(c2ccc(Cl)cc2)c2ccc(Cl)cc2)CC1 (centres undefined)	-22	.	0%	-24	i	-5
Cc1cccc(NC(=S)NNC(=O)c2csc3c2CCC(C)C3)c1 (centres undefined)	?	24%	10%	-14	i	-11
Cc1ccc2c(c1)NC(=O)C(CC(=O)NCCCN1CCN(c3cc(Cl)ccc3C)CC1)O2 (centres undefined)	-21	?	12%	-72*	?	-9
Cc1ccc(NC(=O)CN2CCC(NC(=O)Cc3ccccc3)CC2)cc1C	?	15%	0%	20	i	9
C[C@H]1CN([C@@H](C)CO)C(=O)Cc2cc(NC(=O)Nc3ccccc3)ccc2O[C@H]1CN(C)Cc1ccccc1	-72*	?	-24%	-17	28µM*	10
Cc1cccc(NC(=S)NNC(=O)c2nn(C)cc2Cl)c1	-4	8%	25%	-99*	i	-4
COc1cc(C)ccc1OCCOCCN(C)Cc1ccccc1	-19	-13%	-15%	?	i	-8
O=C1CCCC2=C1CC(C(=O)OCc1ccccc1)C(=O)N2Cc1ccccc1 (centres undefined)	31	-11%	19%	0	i	-2
CN(C)CCCN(C(=O)c1cccs1)c1nc2cc3c(cc2s1)OCO3	-10	-2%	1%	-18	.	-11
COc1ccc(CNC(=O)C2CCCN(c3nn4c(=O)cc(C)nc4s3)C2)cc1 (centres undefined)	-12	.	-20%	-14	i	3
CC(C(=O)OCC(=O)c1ccc([N+](=O)[O-])cc1)N1C(=O)C2C3CCC(C3)C2C1=O (centres undefined)	-5	-4%	-19%	6	i	2
CC12CCC3C(CCC4CC(O)CCC43C)C1CC(O)C2 (centres undefined)	57	-9%	2%	82	i	31*
